# Reference: PubChem BioAssay (NCATS)
# “And” between values parts separate entries of the source, which are not always exact repeats. Equal entries are not always repeated. Inconclusive results are not listed. A call without a number means that no potency is given here. The source made the active and inactive calls. Unless noted, the call rests on the fitted dose curve; in most records, active means well fitted curve in the direction sought with a large enough effect; inconclusive means small, poorly fitted or top-dose-only effect, or another doubt; inactive means no such curve, though single readings can be large; an effect the other way counts as inactive or inconclusive. Where a SMILES comes first, the peptide text is derived from it. [ ]: non-standard residue; d: D form.
# Key:
# [1] = qHTS to identify inhibitors of the type 1 interferon - major histocompatibility complex class I in skeletal muscle: primary screen against the NCATS Mechanism Interrogation Plate v5.0 (MIPE) Libary (AID 1347411); further: nearly all actives have a fitted effect of over 65% in size
# Summary of the method: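 Immortalized human myoblasts (C25cl48) with HiBit knocked into endogenous HLA-B*08:01 were stimulated with 4 ng/ml IFN-beta and given compounds in 11-point 1:3 titration from 46 uM. After 24 h at 37 C, lytic HiBiT luminescence was read.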
# [2] = Primary qHTS for inhibitors of nuclear receptor binding SET domain protein 2 (NSD2) in an isogenic RCH-ACV NSD2 p.E1099K mutant (9B) (AID 1645876); further: nearly all actives have a fitted effect of over 70% in size
# [3] = Primary qHTS for inhibitors of nuclear receptor binding SET domain protein 2 (NSD2) in an RCH-ACV wild type WT cells (2C) (AID 1645877); further: nearly all actives have a fitted effect of over 70% in size
# [4] = biological target: Glutathione peroxidase 1 (Homo sapiens) (UniProt P07203); assay: Primary qHTS Assay for Inhibitors of Recombinant Selenoprotein Glutathione Peroxidase 1 (GPX1) (AID 1845191); further: nearly all actives have a fitted effect of over 65% in size
# Summary of the method: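 Recombinant GPX1 (10 nM final) was preincubated with compound for 30 min at room temperature, then reacted with 1 mM GSH, 0.5 mM CHP, 0.5 mM NADPH and 100 nM glutathione reductase; NADPH fluorescence (340/450 nm) was read at 0 and 15 min.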
# [5] = biological target: Phospholipid hydroperoxide glutathione peroxidase GPX4 (Homo sapiens) (UniProt P36969); assay: Primary qHTS Assay for Inhibitors of Recombinant Selenoprotein Glutathione Peroxidase 4 (GPX4) (AID 1845192); details: outcome: dose series up to 50 µM unless noted; further: nearly all actives have a fitted effect of over 65% in size; on activity change, negative = inhibition: series mostly up to about 50 µM
# Summary of the method: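 GR-coupled readout: 100 nM GR, 1 mM GSH, 0.5 mM NADPH; NADPH fluorescence (ex 340/em 450 nm) read at t=0 and after 15 min RT. GPX4 200 nM, preincubated 30 min with compound; substrate 0.5 mM CHP.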
# [6] = qHTS drug screen for cell cycle checkpoint inhibitors in PARPi-resistant BRCA-mutant ovarian cancer cell lines. (AID 1963452; calls by dose curve); details: PEO1/OlaR viability, CellTiter-Glo luminescence, 96 h; for Z-AUC: stronger effect = lower value
# Summary of the method: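 PEO1, PEO4 and PEO1/OlaR ovarian cancer cells, 600 per well, exposed 96 h at 37C to a dilution series. Viability read by CellTiter-Glo luminescence, normalized to DMSO and empty wells; activity summarized as Z-AUC.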
# [7] = measured here: PEO1 parental Z-AUC
# Potency means the concentration at half of the fitted maximal effect.
# Glutathione peroxidase 1 (Homo sapiens), sequence (P07203 whole entry, looked up): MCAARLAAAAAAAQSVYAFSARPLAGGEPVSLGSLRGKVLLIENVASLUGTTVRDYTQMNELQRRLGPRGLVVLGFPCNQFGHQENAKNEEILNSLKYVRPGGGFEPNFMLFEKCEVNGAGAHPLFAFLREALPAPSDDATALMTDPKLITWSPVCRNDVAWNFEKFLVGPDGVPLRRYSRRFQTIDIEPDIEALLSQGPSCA
# Phospholipid hydroperoxide glutathione peroxidase GPX4 (Homo sapiens), sequence (P36969 whole entry, looked up): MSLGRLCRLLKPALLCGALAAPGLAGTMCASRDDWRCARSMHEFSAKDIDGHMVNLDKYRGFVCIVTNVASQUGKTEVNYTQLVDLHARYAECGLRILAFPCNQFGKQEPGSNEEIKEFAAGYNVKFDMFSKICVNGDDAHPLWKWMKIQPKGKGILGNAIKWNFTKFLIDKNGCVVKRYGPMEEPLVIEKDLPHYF
Structure (SMILES),Potency [1],Potency [2],Potency [3],Potency [4],Potency [5],Z-AUC [6],"Z-AUC [6, 7]",Z-AUC ([6]; measured here: PEO4 Z-AUC),Potency [6],"activity change, negative = inhibition [1]"
CNC(=O)[C@@H](NC(=O)[C@H](CC(C)C)[C@H](O)C(=O)NO)C(C)(C)C,inactive,18600 nM (active),13200 nM (active),inactive,inactive,1.14 (inactive),0.454,0.976,,
CONC(=O)Nc1ccc(-c2sc3c(c2CN(C)Cc2ccccc2)c(=O)n(-c2ccccc2)c(=O)n3Cc2c(F)cccc2F)cc1,inactive,inactive,inactive,inactive,inactive,-0.608 (inactive),-0.886,-0.917,,
COc1cc2c3c(n(CCCn4ccnc4)c(=O)c2cc1OC)-c1cc2c(cc1C3=O)OCO2,inactive,10.5 nM (active),13.2 nM (active),inactive,inactive,,-2.51,-1.77,7.8 nM (active),
O=C1Cc2cc(C(=O)NC3C[C@H]4CC[C@@H](C3)N4S(=O)(=O)CC3CCN(CCCC(F)(F)F)CC3)c(Cl)cc2N1 (stereo partly specified),inactive,inactive,inactive,inactive,inactive,-0.571 (inactive),-0.873,-0.957,,
CC1(C(=O)O)CCC2(C)CCC3(C)C(=CC(=O)C4C5(C)CCC(OC6OC(C(=O)O)C(O)C(O)C6OC6OC(C(=O)O)C(O)C(O)C6O)C(C)(C)C5CCC43C)C2C1 (stereo unspecified),inactive,inactive,inactive,inactive,inactive,-0.447 (inactive),1.94,1.74,,
COc1cc([C@@H]2c3cc4c(cc3[C@@H](O[C@@H]3O[C@@H]5CO[C@@H](c6cccs6)O[C@H]5[C@H](O)[C@H]3O)[C@H]3COC(=O)[C@H]23)OCO4)cc(OC)c1O,inactive,33.2 nM (active),23.5 nM (active),inactive,inactive,,-1.88,-2.18,87.1 nM (active),
CC1(C)CCC2(CC1)N[C@@H](C(=O)N[C@@H]1CC[C@@H](C(N)=O)OC1)[C@H](c1ccnc(Cl)c1F)[C@]21C(=O)Nc2cc(Cl)ccc21,17900 nM (active),319 nM (active),201 nM (active),inactive,inactive,-0.537 (inactive),-0.326,-0.309,,
COc1cc2nccc(Oc3ccc(NC(=O)c4cn(C(C)C)c(=O)n(-c5ccc(F)cc5)c4=O)cc3F)c2cc1OC,inactive,inactive,inactive,inactive,inactive,-0.766 (inactive),-0.766,-0.777,,
Nc1nc(-c2nn(Cc3ccccc3F)c3ncccc23)ncc1C1CC1,inactive,1180 nM (active),1180 nM (active),inactive,inactive,1.67 (inactive),0.865,1.09,,
C=C1CCC[C@]2(C)C=C3OC(=O)C(C)=C3C[C@@H]12,inactive,inactive,inactive,inactive,inactive,0.206 (inactive),-0.068,-0.0438,,
CN(C)CCNC(=O)NC[C@H]1CC[C@@H]2[C@H](O1)c1cc(C(F)(F)F)ccc1N[C@H]2c1ccccc1,inactive,263 nM (active),417 nM (active),inactive,inactive,-0.264 (inactive),-0.891,-1.1,,
C[C@]12CC[C@H](O)CC1=CC[C@@H]1[C@@H]2CC[C@]2(C)C(c3cccnc3)=CC[C@@H]12,inactive,inactive,inactive,inactive,inactive,0.978 (inactive),0.324,0.672,,
N=C(N)c1ccc2nc(-c3cc(CC(=O)N[C@@H](CC(=O)O)C(=O)O)cc(-c4cc(S(N)(=O)=O)ccc4O)c3O)[nH]c2c1,inactive,inactive,inactive,inactive,inactive,-0.76 (inactive),-0.562,-0.379,,
CC(C)C[C@@H]1NC(=O)[C@@H](C(C)C)NC(=O)[C@@H]2CCCN2C(=O)[C@@H](CC(=O)O)NC(=O)[C@@H](Cc2c[nH]c3ccccc23)NC1=O (cyclo(L[dW][dD]P[dV])),inactive,inactive,inactive,inactive,inactive,-0.319 (inactive),0.0618,-0.23,,
O=C1OC2(CCC(C(=O)Nc3ccn(-c4ccccc4F)n3)CC2)c2cnccc21 (stereo unspecified),inactive,inactive,inactive,inactive,inactive,0.0773 (inactive),0.881,0.97,,
Cc1ccc(S(=O)(=O)Nc2cc(-c3ccc(C#N)s3)ccc2C)cc1,inactive,46.8 nM (active),41.7 nM (active),inactive,inactive,-2.2 (inactive),-2.3,-2.13,,
C[C@H]1O[C@H](O[C@H]2[C@H](O)[C@@H](O)[C@@H](O[C@H]3[C@H](O)[C@@H](O)C(O)O[C@@H]3CO)O[C@@H]2CO)[C@H](O)[C@@H](O)[C@@H]1N[C@H]1C=C(CO)[C@@H](O)[C@H](O)[C@H]1O (stereo partly specified),inactive,inactive,inactive,inactive,inactive,0.621 (inactive),1.06,0.614,,
COc1ccc(S(=O)(=O)N[C@@H](CNc2nc(C)nc(N3CCC(c4ccc5c(n4)NCCC5)CC3)c2C)C(=O)O)cc1,inactive,inactive,inactive,inactive,inactive,,-1.54,-1.12,61.6 nM (active),
OC[C@H]1O[C@@H](S[C@@H]2O[C@H](CO)[C@H](O)[C@H](n3cc(-c4cccc(F)c4)nn3)[C@H]2O)[C@H](O)[C@@H](n2cc(-c3cccc(F)c3)nn2)[C@H]1O,inactive,inactive,inactive,inactive,inactive,-0.122 (inactive),0.00215,0.252,,

Structure (SMILES),Potency [1],Potency [2],Potency [3],Potency [4],Potency [5],Z-AUC [6],"Z-AUC [6, 7]",Z-AUC ([6]; measured here: PEO4 Z-AUC),Potency [6],"activity change, negative = inhibition [1]"
Cc1[nH]cnc1CN1CCN(C(=O)N[C@@H](CC(C)C)C(=O)O)[C@@H](Cc2ccccc2)C1=O,inactive,inactive,inactive,inactive,inactive,-0.059 (inactive),0.199,0.0254,,
C=CC(=O)N1CCC[C@H](n2c(=O)n(-c3ccc(Oc4ccccc4)cc3)c3c(N)ncnc32)C1,inactive,2090 nM (active),2090 nM (active),inactive,inactive,-0.0902 (inactive),0.044,-0.151,,
CC(C)(O)CNc1ncc(-c2ccnc(Nc3ccncc3)n2)c(CC2CC2)n1,16500 nM (active),4170 nM (active),3720 nM (active),inactive,inactive,-0.109 (inactive),-0.212,0.228,,
c1ccc(CNCc2ccc(CN3CCCNCCNCCCNCC3)cc2)nc1,inactive,inactive,inactive,inactive,inactive,1.17 (inactive),1.27,1.11,,
CCOc1ccc(Cc2cc([C@@H]3O[C@H](CO)[C@@H](O)[C@H](O)[C@H]3O)ccc2Cl)cc1,inactive,inactive,inactive,inactive,inactive,1.26 (inactive),1.31,1.52,,
C[C@H](NC(=O)[C@H]1NCC[C@@H]1O)c1ccc(-c2noc(CCC3CCCC3)n2)cc1,inactive,inactive,inactive,inactive,inactive,0.833 (inactive),0.65,0.666,,
Cc1nnn(C)c1-c1cnc2c3ccc(C(C)(C)O)cc3n([C@H](c3ccccc3)C3CCOCC3)c2c1,inactive,7.4 nM (active),9.3 nM (active),18300 nM (active),16100 nM (active),,-1.84,-2.14,549 nM (active),
COc1ccc(Cl)cc1-c1cc(=O)[nH]c(=S)n1CC(N)=O,inactive,inactive,inactive,inactive,inactive,0.0644 (inactive),0.00773,0.346,,
O=C1CC(c2c[nH]c3ccc(F)cc23)C(=O)N1 (stereo unspecified),inactive,inactive,inactive,inactive,inactive,0.488 (inactive),0.554,0.655,,
Cc1cc(C)cc(Oc2ccc(CNC(=O)[C@H](C)N)cc2C)c1,inactive,18600 nM (active),18600 nM (active),inactive,inactive,1.6 (inactive),1.04,1.3,,
CCc1cc2c(c(OCC(F)(F)F)c(C(=O)NC3CCN(C(=O)CO)CC3)n2C)c(=O)n1CC(=O)c1ccccc1,inactive,inactive,inactive,inactive,inactive,-1.12 (inactive),-0.345,0.581,,
CCO[C@@H]1OC(=O)C[C@@H]1NC(=O)[C@@H]1CCCN2C(=O)CC[C@H](NC(=O)c3nccc4ccccc34)C(=O)N12,inactive,inactive,inactive,inactive,inactive,-0.883 (inactive),-0.455,-1.09,,
COc1cc(OCc2cccc(-c3ccccc3)c2C)cc(OC)c1CN1CCCC[C@H]1C(=O)O,inactive,inactive,inactive,inactive,inactive,-0.024 (inactive),-0.135,-0.37,,
O=C(NO)c1cnc(N2C[C@H]3C[C@@H]2CN3c2cc(C(F)(F)F)ccn2)nc1,4660 nM (active),2950 nM (active),2950 nM (active),inactive,inactive,-1 (inactive),-1.23,-1.32,,
C[C@@]1(c2ncncc2F)NC(=O)c2cc(-c3cn[nH]c3)ccc21,20800 nM (active),14800 nM (active),14800 nM (active),inactive,inactive,-0.499 (inactive),-0.528,-0.372,,
COc1cc(C)[nH]c(=O)c1CN1CCc2c(Cl)cc([C@H](OC)C3COC3)c(Cl)c2C1=O,inactive,inactive,inactive,inactive,inactive,1.05 (inactive),0.817,0.549,,
C=C1C[C@@H]2CC[C@@]34C[C@H]5O[C@H]6[C@@H](O3)[C@H]3O[C@H](CC[C@@H]3O[C@H]6[C@H]5O4)CC(=O)C[C@@H]3[C@@H](OC)[C@@H](C[C@H](O)CN)O[C@H]3C[C@H]3O[C@@H](CC[C@@H]1O2)C[C@@H](C)C3=C,,1.4 nM (active),1.1 nM (active),inactive,inactive,,-3.01,-2.65,8.9 nM (active),-7.19% [at 8.44 µM] (inactive)
CNC(=O)Cn1cc(-c2ccc3c(c2)C(F)CC32NC(=O)N(CC(=O)N(Cc3ccc(F)cc3)[C@@H](C)C(F)(F)F)C2=O)cn1 (stereo partly specified),inactive,52.5 nM (active),66.1 nM (active),inactive,inactive,0.811 (inactive) and 1.3 (inactive),0.434 and 1.73,0.0101 and 0.997,,
